# Measurements from PubChem BioAssay (NCI).
# This is part of a sample that, as a whole, favours compounds with a hit. Of some 83,000 tested, about 20% had one in any assay.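 96-well plates, one dose, 48 hours. Percent growth reported; active if below 10.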 The source made the active and inactive calls.
# System: RPMI-8226 leukemia
# Test: NCI-60 one-dose screen, 48 h (100 = growth as untreated, 0 = no growth, -100 = all killed)
# Details: 10 µM unless noted
row,Structure (SMILES),growth
1,Cc1c(C)c([N+](=O)[O-])c(C)c([N+](=O)[O-])c1C,102% (inactive)
2,CC(c1ccccc1)C(C(=O)c1ccccc1)c1ccccc1 (stereo not drawn),107% (inactive)
3,CSc1nc2sc3cccc(Cl)c3n2c(=N)c1C#N,90.7% (inactive)
4,CCN(c1ccccc1)S(=O)(=O)c1cc([N+](=O)[O-])ccc1Cl,43.8% (inactive)
5,COC1=CC(=O)c2ccccc2C1=O,73% (inactive)
6,COC(=O)c1ccc2c(c1)[n+](=O)c(C(C)=O)c(C(F)(F)F)n2[O-],-48% (active)
7,COc1cc(/C=C/C(=O)c2nc3cc(F)ccc3nc2C)cc(OC)c1OC,-4.08% (active)
8,Cc1nc2ccc(Cl)cn2c1-c1nnc(SCc2ccc([N+](=O)[O-])cc2)o1,81.9% (inactive)
9,COc1ccc(/C=C/C(=O)Nc2cc(/C=C\c3cc(OC)c(OC)c(OC)c3)cc(OC)c2OC)cc1OC,30.7% (inactive)
10,C[C@H]1[C@H]2[C@H]3CC[C@@H]4[C@@]5(C)CC[C@H](O)C(C)(C)[C@@H]5CC[C@@]4(C)[C@]3(C)CC[C@]23CO[C@]1(C)[C@@H](C(=O)/C=C\c1ccco1)C3,106% (inactive)
11,COc1cc2cc(Oc3cccc(NC(=O)Nc4cc(C(F)(F)F)cc(C(F)(F)F)c4)c3)c(C)nc2cc1OC,1.15% (active)
12,Cc1ncc(C(=O)Nc2ccc(CN3CCN(C)CC3)c(C(F)(F)F)c2)cc1C#Cc1cnc(N)cc1C#N,-7.94% (active)
13,C#Cc1cccc(NC(=O)c2cccc(NC(=O)CCl)c2)c1,-3.03% [8.25 µM] (active)
